Potency and outcome data for 26 compounds are collected here from PubChem BioAssay (NCATS).

Assay [1] is described as follows: Primary qHTS for Huh7 cytotoxicity: counterscreen for inhibitors of MERS-S pseudotyped particle cell entry (AID 1479147).
A short description of assay [2]: Primary qHTS for inhibitors of MERS-S pseudo-typed particle cell entry (AID 1479149). Further: nearly all actives have a fitted effect of over 60% in size. Further: potency means the concentration at half of the fitted maximal effect. A general note: Quantitative high-throughput screening tests each substance at several concentrations.
Assay [3] can be described thus: Primary qHTS for Vero E6 cytotoxicity: counterscreen for inhibitors of SARS-S pseudo-typed particle cell entry (AID 1479150).
Assay [4] in a line: Primary qHTS for inhibitors of La Crosse Virus (LACV) - induced cell death in SH-SY5Y cells (AID 1508616; active means well fitted curve in the direction sought with a large enough effect; an effect the other way counts as inactive or inconclusive;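 further: top concentration of the series differs between compounds; higher means more rescue of cells from virus-induced death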). In outline: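 SH-SY5Y cells (6000/well) plated 24 h, then given compounds by pin transfer and LACV at 0.01 MOI for 6 days at 37C. Viability measured by ATPLite luminescence, normalized to infected DMSO and uninfected DMSO.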
Assay [5] deals with Calcium and integrin-binding protein 1 (Homo sapiens) (UniProt Q99828). The assay can be described thus: Primary qHTS for Identification of Calcium Integrin Binding Protein 1 (CIB1) Competitor (AID 1508620; active means well fitted curve in the direction sought with a large enough effect; an effect the other way counts as inactive or inconclusive; further: top concentration of the series differs between compounds). In outline: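 Fluorescence polarization competition: GST-tagged CIB1 (1 uM final) preincubated with compound 15 min at room temperature, then FITC-labelled alphaIIb peptide (100 nM final) added. After 15 min at room temperature, polarization read at Ex 480/Em 540.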

A short description of assay [6]: Primary qHTS for small molecule stabilizers of the endoplasmic reticulum resident proteome: Secreted ER Calcium Modulated Protein (SERCaMP) assay (AID 1508630; active means well fitted curve in the direction sought with a large enough effect; an effect the other way counts as inactive or inconclusive). In outline: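 GLuc-SERCaMP-expressing SH-SY5Y cells, pretreated 16 h with compound, are challenged with thapsigargin to empty ER calcium stores; after 4 h, coelenterazine is added directly to the medium and luminescence is imaged.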

Assay [7] is described as follows: Confirmatory qHTS for VERO E6 Cytotoxicity Assay: Counterscreen for SARS-CoV-2 CPE Assay (AID 1508605). Further: series mostly up to about 20 µM; nearly all actives have a fitted effect of over 60% in size.
Assay [8] is described as follows: Confirmatory qHTS for activators (rescue) of SARS-CoV-2 Cytopathic Effect (CPE) (AID 1508606). Further: potency means the concentration at half of the fitted maximal effect; nearly all actives have a fitted effect of over 70% in size.

Results filed as inconclusive are left out. Active and inactive are the calls of the source. Unless noted, the call rests on the fitted dose curve.

Sequence of Calcium and integrin-binding protein 1 (Homo sapiens) (Q99828 whole entry, looked up): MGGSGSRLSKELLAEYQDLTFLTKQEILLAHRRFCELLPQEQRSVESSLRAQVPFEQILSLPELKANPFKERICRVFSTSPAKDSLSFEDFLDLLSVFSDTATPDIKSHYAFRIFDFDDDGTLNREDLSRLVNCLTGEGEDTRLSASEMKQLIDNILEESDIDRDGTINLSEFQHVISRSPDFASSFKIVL

On to `CC1(C)S[C@@H]2[C@H](NC(=O)[C@H](N)c3ccccc3)C(=O)N2[C@H]1C(=O)O`, for which the Potency result in assay [1], in assay [2] and in assay [3] was “inactive” in each case.

In the case of `COC(=O)Nc1nc2ccc(C(=O)c3ccccc3)cc2[nH]1`, the Potency result in assay [1], in assay [2] and in assay [3] was “inactive” in each case.

Consider `Cc1onc(-c2ccccc2Cl)c1C(=O)N[C@@H]1C(=O)N2[C@@H]1SC(C)(C)[C@@H]2C(=O)O`, for which the Potency result in assay [1], in assay [2] and in assay [3] was “inactive” throughout.

For the compound `COC(=O)CCc1ccc(OCC(O)CNC(C)C)cc1` (stereo not given), the Potency result in assay [1], in assay [2] and in assay [3] was “inactive” each time.

In the case of `COC(=O)C1=C(C)NC(C)=C(C(=O)OC(C)C)C1c1cccc2nonc12` (stereo not given), the Potency result in assay [1], in assay [2] and in assay [3] was “inactive” throughout.

Turning to `CCCCc1nc(Cl)c(CO)n1Cc1ccc(-c2ccccc2-c2nn[nH]n2)cc1`, the Potency entry in assay [1], in assay [2] and in assay [3] was “inactive” throughout.

On to `CN1CCN(C2=Nc3cc(Cl)ccc3Nc3ccccc32)CC1`, for which the Potency entry in assay [1], in assay [2] and in assay [3] was “inactive” throughout.

As for `Cc1cccc(Nc2ccccc2C(=O)O)c1C`, the Potency result in assay [1], in assay [2] and in assay [3] was “inactive” throughout.

Regarding `COC(=O)N[C@H](C(=O)N[C@@H](Cc1ccccc1)[C@@H](O)CN(Cc1ccc(-c2ccccn2)cc1)NC(=O)[C@@H](NC(=O)OC)C(C)(C)C)C(C)(C)C`, the Potency result in assay [1], in assay [2] and in assay [3] was “inactive” each time.

As for `COc1ccc([C@@H]2Sc3ccccc3N(CCN(C)C)C(=O)[C@@H]2OC(C)=O)cc1`, the Potency entry in assay [1], in assay [2] and in assay [3] was “inactive” throughout.

Turning to `CCC(=O)O[C@H]1[C@H](O[C@@H]2[C@@H](C)[C@H](O[C@H]3C[C@@](C)(OC)[C@@H](O)[C@H](C)O3)[C@@H](C)C(=O)O[C@H](CC)[C@@](C)(O)[C@H](O)[C@@H](C)C(=O)[C@H](C)C[C@@]2(C)O)O[C@H](C)C[C@@H]1N(C)C`, the Potency entry in assay [1], in assay [2] and in assay [3] was “inactive” throughout.

In the case of `CN1CCC[C@@H]1Cc1c[nH]c2ccc(CCS(=O)(=O)c3ccccc3)cc12`, the Potency entry in assay [1], in assay [2] and in assay [3] was “inactive” each time.

As for `Nc1ccc(O)c(C(=O)O)c1`, the Potency entry in assay [1], in assay [2] and in assay [3] was “inactive” each time.

Consider `CS(=O)(=O)CCNCc1ccc(-c2ccc3ncnc(Nc4ccc(OCc5cccc(F)c5)c(Cl)c4)c3c2)o1`, for which the Potency result in assay [1], in assay [2] and in assay [3] was “inactive” each time.

For `COc1nc(N)nc2c1ncn2[C@@H]1O[C@H](CO)[C@@H](O)[C@@H]1O`, the Potency entry in assay [1], in assay [2] and in assay [3] was “inactive” each time.

As for `CC(C)(C#N)c1cc(Cn2cncn2)cc(C(C)(C)C#N)c1`, the Potency result in assay [1], in assay [2] and in assay [3] was “inactive” throughout.

As for `C[C@H]1O[C@H](O[C@H]2[C@H](O)[C@@H](O)[C@@H](O[C@H]3[C@H](O)[C@@H](O)[C@H](O)O[C@@H]3CO)O[C@@H]2CO)[C@H](O)[C@@H](O)[C@@H]1N[C@H]1C=C(CO)[C@@H](O)[C@H](O)[C@H]1O`, the Potency entry in assay [1], in assay [2] and in assay [3] was “inactive” throughout.

As for `CC(C)(C(=O)O)c1ccc(C(O)CCCN2CCC(C(O)(c3ccccc3)c3ccccc3)CC2)cc1` (stereo not given), the Potency result in assay [1], in assay [2] and in assay [3] was “inactive” in each case.

`C[C@]12CC[C@@H]3c4ccc(O)cc4C[C@@H](CCCCCCCCCS(=O)CCCC(F)(F)C(F)(F)F)[C@H]3[C@@H]1CC[C@@H]2O` (stereo not given in full): the Potency result in assay [1], in assay [2] and in assay [3] was “inactive” each time.

For the compound `NS(=O)(=O)c1cc2c(cc1C(F)(F)F)NCNS2(=O)=O`, the Potency result in assay [1], in assay [2] and in assay [3] was “inactive” each time.

For `COCCCC/C(=N\OCCN)c1ccc(C(F)(F)F)cc1`, the Potency entry in assay [1], in assay [2] and in assay [3] was “inactive” throughout.

As to `Cc1nc2n(c(=O)c1CCN1CCC(c3noc4cc(F)ccc34)CC1)CCC[C@H]2O`, the Potency entry in assay [1], in assay [2] and in assay [3] was “inactive” throughout.

`Oc1cc(Cl)ccc1Oc1ccc(Cl)cc1Cl`: the Potency entry in assay [4] and in assay [5] was “inactive” throughout. In addition, the result in assay [6] was inactive.

As for `CN(Cc1cnc2nc(N)nc(N)c2n1)c1ccc(C(=O)N[C@@H](CCC(=O)O)C(=O)O)cc1`, in assay [2], the Potency entry is “inactive”.

Regarding `CSc1ccc2c(c1)N(CCC1CCCCN1C)c1ccccc1S2` (stereo not given), in assay [3], the Potency result is “inactive”.

For `CNCC[C@H](Oc1cccc2ccccc12)c1cccs1`, the figures for the Potency in assay [2] and in assay [8] were 25.1 µM (active) and 10 µM (active), respectively. Besides, the Potency entry in assay [3] and in assay [7] was “inactive” in each case.
